Screens as filed in PubChem.
MPTP block = permeability transition pore inhibition | isolated mouse mitochondria, Ca2+ swelling absorbance, 30 min | inhibition, % at 10 µM | actives 1.4% (n = 360,000) | AID 602449;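 active = inhibition of 50% or more, scaled per plate between neutral and stimulator controls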;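 note: 0% = DMSO wells given calcium and 100% = 1 mM EGTA wells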
dFosB activator = activators of mouse delta FosB homodimer; P13346; purified delta FosB, TAMRA-CDK5 oligo fluorescence polarization; percent of positive-control signal above neutral wells; activation, % at 25 µM; actives 0.99% (n = 340,000); AID 493131;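 active = mean activation above about 17%, with every replicate also reaching it, limit read from the data, passing the limit was not always enough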
Target sequence (P13346 whole entry, looked up): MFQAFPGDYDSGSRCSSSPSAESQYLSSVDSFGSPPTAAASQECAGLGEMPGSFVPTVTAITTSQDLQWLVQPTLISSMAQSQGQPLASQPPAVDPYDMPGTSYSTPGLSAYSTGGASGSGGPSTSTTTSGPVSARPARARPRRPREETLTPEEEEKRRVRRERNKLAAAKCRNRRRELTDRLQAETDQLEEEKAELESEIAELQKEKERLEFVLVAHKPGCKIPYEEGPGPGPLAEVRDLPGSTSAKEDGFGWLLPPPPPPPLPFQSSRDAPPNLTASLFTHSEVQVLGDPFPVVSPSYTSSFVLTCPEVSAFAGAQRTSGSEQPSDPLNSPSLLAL
HSF-1 act = increases HSF-1 driven luciferase reporter signal. NIH3T3-HGL HSF-1 luciferase reporter, MG132, 8 h; 100% = twice DMSO control signal. actives 1.7% (n = 300,000). activation, % at 9 µM;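 active = mean replicate activation of at least 50% with a set share of replicates each reaching 50%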;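 note: 0% = median of the neutral control wells and 100% = twice that signal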
Platelet DG rel = platelet dense granule release activity; human platelet-rich plasma, SFLLRN dense granule ATP release, luminescence; inhibition, %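 (compounds screened at 7.5 µM in platelet-rich plasma)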; actives 0.22% (n = 300,000); AID 1663;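 active = mean replicate score, as percent of positive control, at or above 50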
HSP90 refold inh = HSP90 refolding inhibition in rabbit reticulocyte lysate; luciferase refolding luminescence, 3 h; inhibition, % at 5.6 µM; actives 0.91% (n = 290,000);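 active = inhibition above the screen-wide mean plus 3 SD, computed separately per campaign, cut at about 16% in these data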;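 note: 0% = DMSO wells and 100% = 60 µM geldanamycin wells; inhibitors lower the luminescence because luciferase stays unfolded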
HSF1 inhib = HSF1 inhibition; activity change, negative = inhibition, % at 7.5 µM (by protocol); AID 2098; NIH3T3-HGL HSE-luciferase, MG132-induced, luminescence 8 h; stronger effect = lower value; actives 0.77% (n = 300,000);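 active = more than half of replicate wells show activity change below -50%, luminescence cut by over half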;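 note: luciferase reports HSF-1 transcriptional activity via heat shock element; 0% = median of DMSO wells and -100% = zero luminescence signal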
Rh123 counter = mitochondrial membrane potential, counter-screen; actives 78% (n = 5,000); isolated mitochondria, Rhodamine 123 fluorescence; AID 624504; shares compounds with MPTP block; inhibition, % at 10 µM; in the data active = inhibition above about 22%;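 note: 0% = DMSO vehicle and 100% = positive control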
MPTP abs DR = dose response confirmation of mitochondrial permeability transition pore inhibitors; isolated mitochondria swelling, absorbance; actives 58% (n = 780); AID 651561; IC50, µM; shares compounds with MPTP block; in the data active = IC50 below about 20 µM
MPTP cs DR = MPTP inhibitor counter-screen activity, dose response. shares compounds with MPTP block. isolated mitochondria counterscreen, fluorescence read-out. IC50, µM. actives 49% (n = 780). AID 651564; in the data active = IC50 below about 80 µM
* = called active by the depositor; i = inactive; · = not tested or not shown. Hits are enriched below; roughly 4.9% of the tested compounds scored in any of these assays.

SMILES	MPTP block	dFosB activator	HSF-1 act	Platelet DG rel	HSP90 refold inh	HSF1 inhib	Rh123 counter	MPTP abs DR	MPTP cs DR
CN1/C(=C\C=C\C2=[N+](C)c3ccc4ccccc4c3C2(C)C)C(C)(C)c2ccccc21	·	·	·	·	8	·	·	·	·
N#CC(C#N)=C(C#N)c1ccc(Nc2ccccc2)cc1	118*	8	16	7	1	-6	61*	·	·
COC(=O)c1c2[n+](cc3cc(OC)c(OC)cc13)CCc1cc(OC)c(OC)cc1-2	2	0	-22	-8	·	-5	·	·	·
O=C(CNC(=O)c1ccc(Cl)cc1)Nc1ccc(Br)cc1C(=O)c1ccccc1	50*	-6	-12	0	-1	-1	67*	·	·
CCCCn1c(=O)c(C(=O)Nc2ccccc2S(N)(=O)=O)c(O)c2ccccc21	-2	-12	11	10	-5	-5	·	·	·
COc1ccc(N2CCN(CCCN)CC2)cc1	70*	1	9	63*	1	-6	-4	i	>80
CC(C)c1ccc(C(c2c(O)c3ccccc3oc2=O)c2c(O)c3ccccc3oc2=O)cc1	78*	·	·	·	·	·	2	3.9*	<2.5*
